# Compounds with a hit are over-represented: about 19% of the library has one in this group of screens.
# IL-1B inflam inh = qHTS for Inhibitors of Inflammasome Signaling: IL-1-beta AlphaLISA Primary Screen; THP-1 LPS/ATP IL-1B secretion, AlphaLISA, 16 h; active compounds read low; activity change, % at 57.5 µM; hit rate 4.7% among 360,000; in the data active means activity change below about -50%; inconclusive means mostly about -30% to -49%
#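 Secreted IL-1B measured by AlphaLISA bead assay after 16 h compound exposure of THP-1 cells; compounds (final up to 57.5 uM) added 1 h before LPS (250 ng/mL) and ATP (1.25 mM) stimulation; lower signal means less secretion.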
# HT1080NT lethal = qHTS for induction of synthetic lethality in tumor cells producing 2HG: qHTS for the HT-1080-NT fibrosarcoma cell line; HT-1080-NT fibrosarcoma viability, CellTiter-Glo ATP luminescence, 48 h; Potency, µM (titrated, usually from 46.1 µM), for inactives: top-dose activity, negative = less viability, most hits filed as cytotoxic; hit rate 1.6% among 360,000; AID 686970, 2013;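 further: NT is the 2HG producing partner of a matched IDH1 knockdown line; potency means the concentration at half of the fitted maximal effect; 0% = DMSO-treated cells and -100% = media-only wells without cells; nearly all actives have a fitted effect of over 55% in size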
#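 Luminescent CellTiter-Glo readout after 48 hours of compound exposure at 37 degrees C defined viability of HT-1080-NT cells. Activity was normalized to DMSO wells and cell-free media wells; concentration-response curves were fitted and assigned curve classes.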
# DT40 TDP1 no CPT = qHTS for Inhibitors of human tyrosyl-DNA phosphodiesterase 1 (TDP1): qHTS in cells in absence of CPT; DT40 Tdp1-/- hTDP1 cells, no CPT, ATP luminescence, 48 h; Potency, µM (doses to about 46.2 µM), without a hit: at the highest dose activity change, negative = growth inhibition, actives largely listed as inhibitors; hit rate 15% among 420,000; further: potency means the concentration at half of the fitted maximal effect; nearly all actives have a fitted effect of over 55% in size
#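 No-CPT arm: Tdp1-/-;hTDP1 DT40 cells (400/well) plus compounds, incubated ≥48 hr at 37 °C. Readout CellTiter-Glo luminescence.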
# DT40 TDP1 CPT = qHTS for Inhibitors of human tyrosyl-DNA phosphodiesterase 1 (TDP1): qHTS in cells in presence of CPT; chicken DT40 Tdp1-/-;hTDP1 cells + 20 nM CPT, ATP luminescence, 48 h; Potency, µM (highest dose often 46.2 µM), for inactives: at the highest dose activity change, negative = growth inhibition, usual class: inhibitors; hit rate 12% among 420,000; further: potency means the concentration at half of the fitted maximal effect; nearly all actives have a fitted effect of over 55% in size
#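 Chicken DT40 Tdp1-/- cells complemented with human TDP1, 400 cells/well, exposed to compounds plus 20 nM camptothecin for at least 48 h at 37 C; viability read as ATP content by CellTiter-Glo luminescence.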
# HT1080 IDH1KD tx = qHTS for induction of synthetic lethality in tumor cells producing 2HG: qHTS for the HT-1080-IDH1KD cell line; HT-1080 IDH1 knockdown viability, ATP luminescence, 48 h; Potency, µM (titrated, usually from 46.1 µM), for inactives: top-dose activity, negative = toxicity, hits mostly cytotoxic; hit rate 2% among 360,000;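 further: potency means the concentration at half of the fitted maximal effect; 0% = DMSO wells and -100% = cell-free medium wells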
#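 In this qHTS, HT-1080 cells depleted of IDH1 are exposed for 48 h at 37 °C to compound titrations. Toxicity is scored from CellTiter-Glo luminescence, with DMSO as full viability and medium alone as none.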
# ELG1 repair inh = qHTS screen for small molecules that inhibit ELG1-dependent DNA repair in human embryonic kidney (HEK293T) cells expressing luciferase-tagged ELG1 | hit rate 2.3% among 330,000 | Potency, µM (titrated, usually from 46.1 µM), for inactives: at the top dose activity change, negative = inhibition, actives largely listed as inhibitors | HEK293T ELG1-luciferase reporter, luminescence, 16 h; DNA damage induced by 5-fluorouridine | AID 504467, 2011; further: potency means the concentration at half of the fitted maximal effect; nearly all actives have a fitted effect of over 55% in size
#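 HEK293T cells expressing luciferase-tagged ELG1 (2,000/well) received 5-Fluorouridine plus compound or DMSO for 16 hr at 37 °C. Luciferase was read by ONE-Glo luminescence after 30 min at room temperature.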
# * marks the source's active call; other numbers are inactive results; ? = inconclusive; / = not tested or not shown; [ ] = another dose, or the depositor's remark. Unless noted, the call rests on the fitted dose curve; in most records, active means well fitted curve in the direction sought with a large enough effect; inconclusive means small, poorly fitted or top-dose-only effect, or another doubt; inactive means no such curve, though single readings can be large; an effect the other way counts as inactive or inconclusive. Unless noted, on the % scale 0 is the no-effect control and ±100 the full control effect.
SMILES,IL-1B inflam inh,HT1080NT lethal,DT40 TDP1 no CPT,DT40 TDP1 CPT,HT1080 IDH1KD tx,ELG1 repair inh
COc1cc(CN2C[C@@H](CO)O[C@@H](n3cnc4c(NCCCO)ncnc43)C2)cc(OC)c1OC,-18,15%,4%,1%,4%,/
O=S(=O)(c1ccccc1)N1CCN(S(=O)(=O)N2CCCCCC2)CC1,14,-4%,-16%,5%,-14%,-4%
O=C(Nc1cc(-c2nc3ccccc3o2)ccc1Cl)c1sc2c([N+](=O)[O-])cccc2c1Cl,/,/,7%,-3%,/,/
COc1cc(Cl)c(NC(=O)CN(C)S(=O)(=O)c2ccc3[nH]c4c(c3c2)CCCC4)c(OC)c1,/,/,18µM*,23µM*,/,/
CCCCC(CC)CNC(=O)c1[nH]c(C)c(C(C)=O)c1C (stereo not drawn),25,12%,23µM*,?,-7%,?
COc1cc2ccccc2cc1C(=O)N(CCN(C)C)c1nc2c(OC)ccc(OC)c2s1,-53*,16µM*,?,?,?,-10%
O=C(c1ccc(CS(=O)c2cccc(Cl)c2)o1)N1CCOCC1 (stereo not drawn),9,0%,17%,-11%,2%,16%
Cc1ccc(-c2csc3ncnc(NCCC(=O)O)c23)cc1,78,0%,-9%,23%,-7%,?
Cc1ccccc1-c1nc(NC2CCNCC2)c2ccccc2n1,/,/,12µM*,13µM*,/,/
Cc1cccc(C(=O)NCCN2CCN(c3ccccc3)CC2)c1,-13,-1%,-19%,-9%,8%,2%
Cc1ccc(-c2nc3ccc(Cl)cn3c2Nc2ccc3c(c2)OCCO3)s1,/,/,?,18µM*,/,/
CC(=O)Nc1cccc(OCC(=O)NC(C)c2ccc3ccccc3c2)c1 (stereo not drawn),-18,-8%,?,-20%,0%,-12%
CC1CN(c2ccccn2)C(C)CN1C(=S)Nc1ccccc1 (stereo not drawn),-7,11%,-1%,-1%,23%,/
Cc1ccc(C(=O)N2C(=S)C(c3ccc(F)cc3)=NC23CCN(C)CC3)cc1,-9,?,4.6µM*,5.2µM*,18µM*,-16%
CC1(CC(=O)Nc2ccccc2)NC(=S)N(c2ccccc2)N1 (stereo not drawn),33,3%,-3%,7%,4%,?
COc1ccc2c(c1)OC[C@H]1[C@H]2N2C(=O)c3cc(OC)c(OC)cc3NC(=O)[C@@]2(C)[C@H]1c1ccccc1,0,?,16µM*,29µM*,?,?
c1ccc(-c2nc3c4ccccc4ccn3c2Cc2ccsc2)cc1,14,-15%,16µM*,23µM*,-11%,/
O=C(NCCNc1ccc([N+](=O)[O-])cc1C(F)(F)F)c1ccccc1,-23,1%,?,?,-10%,-15%
NC(=O)C1CCCN(CC(=O)Nc2ccccc2C(=O)NC2CC2)C1 (stereo not drawn),13,7%,0%,0%,12%,15%
Cc1cccc(NC(=O)Cn2nnc(C(=O)NCc3cccs3)c2N)c1,/,/,0%,3%,/,/
O=C1C(=O)N(C/C=C/c2ccccc2)c2ccccc21,29,?,0.58µM*,0.92µM*,?,?
CCCCNC(=S)N/N=C/c1cccc(OCC)c1O,-3,29%,2.1µM*,1.2µM*,9%,?
